PubChem BioAssay (EPA / NIEHS)
Records with an inconclusive call do not appear. Active and inactive are the calls of the source. The calls were made as follows, unless noted: active = hit-call score of the fitted dose curve at least 0.9, where 1 is the maximum; inactive = score below 0.9.

Assays:
[1] = BSK_3C_VCAM1: BioMAP Diversity Plus: 3C Assay for Vascular cell adhesion molecule 1 (VCAM1) Biomarker Activity (AID 2282999); settings: BioMAP 3C HUVEC, VCAM1 ELISA, cytokine-stimulated; actives raise or lower the signal
Procedure, shortened: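 HUVEC primary cells, 24 h compound exposure; VCAM-1 by ELISA; gain/loss of signal fitted bidirectionally vs DMSO baseline.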

[2] = BSK_4H_Eotaxin3: BioMAP Diversity Plus: 4H Assay for Eotaxin 3 Biomarker Activity (AID 2283000); settings: primary human endothelial cells (HUVEC); actives raise or lower the signal
Procedure, shortened: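 ELISA quantitation of CCL26 (Eotaxin-3) protein from chemically dosed human vascular endothelial cells at 24 h; increases and decreases both scored relative to DMSO-treated baseline.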

[3] = read-out: Intercellular Adhesion Molecule 1 (ICAM1), ICAM1 (gene 3383); experiment: BSK_3C_ICAM1: BioMAP Diversity Plus: 3C Assay for Intercellular Adhesion Molecule 1 (ICAM1) Biomarker Activity (AID 2283003); settings: primary human endothelial cells (HUVEC); actives raise or lower the signal
Procedure, shortened: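 Using DMSO as baseline, bidirectional curve fitting was applied to ICAM-1 ELISA signals from HUVEC in the 3C system, measured 24 h after compound addition.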

[4] = biological target: human Retinoic Acid Receptor beta (RARb), RARB (gene 5915) (UniProt P10826); experiment: ATG_RARb_TRANS: Attagene TRANS-FACTORIAL HepG2 Assay for human Retinoic Acid Receptor beta (AID 2283004; active = hit-call score of the fitted dose curve at least 0.9, where 1 is the maximum)
Procedure, shortened: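 Fluorescent capillary-electrophoresis detection of GAL4-UAS reporter mRNA defines the endpoint, with induction over DMSO-treated wells scored as activity. Transiently transfected human hepatoma HepG2 cells expressing exogenous NR–Gal4 proteins are exposed to test chemicals for 24 h.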

[5] = biological target: Retinoic acid receptor alpha (Homo sapiens) (UniProt P10276); experiment: ATG_RARa_TRANS: Attagene TRANS-FACTORIAL HepG2 Assay for human Retinoic Acid Receptor alpha (RARa) (AID 2283005; active = hit-call score of the fitted dose curve at least 0.9, where 1 is the maximum)
Procedure, shortened: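 HepG2 transiently transfected with multiplex GAL4-UAS reporter units including a human RARa–GAL4 chimera; 24 h compound exposure. Reporter mRNA quantified by RT-PCR, 6-FAM labeling and capillary electrophoresis; gain of signal versus DMSO.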

[6] = BSK_3C_Proliferation: Cell Proliferation Assessment in the BioMAP Diversity Plus: 3C Assay (AID 2283006); settings: primary human endothelial cells (HUVEC);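 as to AC50: potency may reflect either rise or fall in cell number versus DMSO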
Procedure, shortened: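 Measured here: sulforhodamine B (0.1%) staining of TCA-fixed sub-confluent umbilical vein endothelial cultures 48 h post-dosing, absorbance 560 nm. DMSO served as negative control and baseline; both signal gain and loss were modelled.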

[7] = biological target: Peroxisome proliferator-activated receptor gamma (Homo sapiens) (UniProt P37231); experiment: ATG_PPARg_TRANS: Attagene TRANS-FACTORIAL HepG2 Assay for human Peroxisome Proliferator-activated Receptor-gamma (PPARg) (AID 2283007; active = hit-call score of the fitted dose curve at least 0.9, where 1 is the maximum)
Procedure, shortened: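 Endpoint reflects upward reporter mRNA change versus DMSO controls. Setup: transiently transfected HepG2, GAL4-UAS reporters driven by chimeric NR-Gal4, 24 h incubation, RT-PCR with capillary electrophoresis read-out.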

[8] = biological target: Nuclear receptor subfamily 1 group I member 2 (Homo sapiens) (UniProt O75469); experiment: ATG_PXR_TRANS: Attagene TRANS-FACTORIAL HepG2 Assay for human Pregnane X Receptor (PXR) (AID 2283008; active = hit-call score of the fitted dose curve at least 0.9, where 1 is the maximum)
Procedure, shortened: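 Multiplexed TRANS reporter panel in HepG2; this component tracks PXR-Gal4-driven reporter mRNA after 24 h dosing, measured by RT-PCR with capillary electrophoresis fluorescence, fitted against DMSO.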

[9] = biological target: Retinoic acid receptor RXR-alpha (Homo sapiens) (UniProt P19793); experiment: ATG_RXRa_TRANS: Attagene TRANS-FACTORIAL HepG2 Assay for human Retinoid X Receptor alpha (RXRa) (AID 2283012; active = hit-call score of the fitted dose curve at least 0.9, where 1 is the maximum)
Procedure, shortened: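 Chimeric NR-GAL4 trans-activation in HepG2, 24 h treatment; reporter transcripts quantified by fluorescence on capillary electrophoresis, analysed for upward change from DMSO.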

[10] = biological target: human Retinoid X Receptor beta (RXRb), RXRB (gene 6257) (UniProt P28702); experiment: ATG_RXRb_TRANS: Attagene TRANS-FACTORIAL HepG2 Assay for human Retinoid X Receptor beta (RXRb) (AID 2283013; active = hit-call score of the fitted dose curve at least 0.9, where 1 is the maximum)
Procedure, shortened: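 After a 24 h incubation with test chemical, transfected HepG2 cells carrying NR-Gal4 fusions and GAL4-UAS reporter transcription units yield RNA whose reporter cDNA is FAM-labelled, HpaI-cut and sized by capillary electrophoresis; increases over DMSO are scored.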

[11] = read-out: E-selectin (Homo sapiens) (UniProt P16581); experiment: BSK_3C_Eselectin: BioMAP Diversity Plus: 3C Assay for Eselectin Biomarker Activity (AID 2283015); settings: primary human endothelial cells (HUVEC); actives raise or lower the signal
Procedure, shortened: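 Endpoint derived by bidirectional fitting against DMSO vehicle; signal is ELISA-detected E-selectin from primary HUVEC at 24 h post-dosing, with parallel SRB staining (0.1% SRB, 560 nm) flagging cytotoxicity.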

[12] = read-out: Interleukin-1 alpha (IL1a), IL1A (gene 3552); experiment: BSK_BE3C_IL1a: BioMAP Diversity Plus: BE3C Assay for Interleukin-1 alpha (IL1a) Biomarker Activity (AID 2283016); settings: primary human bronchial epithelial cells; actives raise or lower the signal
Procedure, shortened: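 Measured in human lung primary bronchial epithelial cells: IL-1a by ELISA at 24 h after dosing, with bidirectional fitting against DMSO.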

[13] = read-out: Monocyte Chemoattractant Protein-1 (MCP1), CCL2 (gene 6347); experiment: BSK_3C_MCP1: BioMAP Diversity Plus: 3C Assay for Monocyte Chemoattractant Protein-1 (MCP1) Biomarker Activity (AID 2283017); settings: primary human endothelial cells (HUVEC); actives raise or lower the signal
Procedure, shortened: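 Using human vascular primary endothelium, researchers measured MCP-1 by ELISA 24 h after treatment, with DMSO serving as negative control for bidirectional fitting.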

[14] = read-out: Monocyte Chemoattractant Protein-1 (MCP1), CCL2 (gene 6347); experiment: BSK_4H_MCP1: BioMAP Diversity Plus: 4H Assay for Monocyte Chemoattractant Protein-1 (MCP1) Biomarker Activity (AID 2283018); settings: primary human endothelial cells (HUVEC); actives raise or lower the signal
Procedure, shortened: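 Primary human umbilical vein endothelium is exposed to chemical for 24 h before MCP-1 is assayed by ELISA. Concentration-response fitted bidirectionally relative to DMSO.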

[15] = read-out: Human Leukocyte Antigen - DR isotype (HLADR), HLA-DRA (gene 3122); experiment: BSK_3C_HLADR: BioMAP Diversity Plus: 3C Assay for Human Leukocyte Antigen - DR isotype (HLADR) Biomarker Activity (AID 2283019); settings: primary human endothelial cells (HUVEC); actives raise or lower the signal
Procedure, shortened: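 Compound added to primary HUVEC cultures, 24 h incubation, then HLA-DR determined by ELISA; endpoint derived by bidirectional fitting relative to DMSO negative control.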

[16] = read-out: Interleukin-8 (IL8), CXCL8 (gene 3576); experiment: BSK_3C_IL8: BioMAP Diversity Plus: 3C Assay for Interleukin-8 (IL8) Biomarker Activity (AID 2283020); settings: primary human endothelial cells (HUVEC); actives raise or lower the signal
Procedure, shortened: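 Using DMSO-treated wells as the baseline, bidirectional curve fitting was applied to ELISA-measured IL-8 from human umbilical vein endothelial cultures sampled 24 h after compound addition.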

[17] = biological target: human Peroxisome Proliferator-activated Receptor alpha (PPARa), PPARA (gene 5465) (UniProt Q07869); experiment: ATG_PPARa_TRANS: Attagene TRANS-FACTORIAL HepG2 Assay for human Peroxisome Proliferator-activated Receptor alpha (PPARa) (AID 2283001; active = hit-call score of the fitted dose curve at least 0.9, where 1 is the maximum)
Procedure, shortened: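 Transient HepG2 transfection, GAL4-UAS reporters, NR-Gal4 chimeras; 24 h compound exposure. Readout: reporter transcripts by RT-PCR, 6-FAM primer extension, HpaI digest, capillary electrophoresis. Positive direction vs DMSO baseline.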

[18] = biological target: human RAR-related Orphan Receptor gamma (RORg), RORC (gene 6097) (UniProt P51449); experiment: ATG_RORg_TRANS: Attagene TRANS-FACTORIAL HepG2 Assay for human RAR-related Orphan Receptor gamma (RORg) (AID 2283011; active = hit-call score of the fitted dose curve at least 0.9, where 1 is the maximum)
Procedure, shortened: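 Chimeric RORg-Gal4 transactivation in transfected HepG2; 24 h exposure; RT-PCR/capillary electrophoresis readout of reporter mRNA, DMSO baseline.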

[19] = biological target: human Retinoic Acid Receptor gamma (RARg), RARG (gene 5916) (UniProt P13631); experiment: ATG_RARg_TRANS: Attagene TRANS-FACTORIAL HepG2 Assay for human Retinoic Acid Receptor gamma (RARg) (AID 2283009; active = hit-call score of the fitted dose curve at least 0.9, where 1 is the maximum)
Procedure, shortened: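 Gain-of-signal relative to DMSO is reported from fluorescent capillary electrophoresis of RT-PCR reporter products. These came from HepG2 cells expressing transfected RARg-GAL4 chimeras with UAS reporters, harvested 24 h after dosing.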

[20] = biological target: human Peroxisome Proliferator-activated Receptor delta (PPARd), PPARD (gene 5467) (UniProt Q03181); experiment: ATG_PPARd_TRANS: Attagene TRANS-FACTORIAL HepG2 Assay for human Peroxisome Proliferator-activated Receptor delta (PPARd) (AID 2283002; active = hit-call score of the fitted dose curve at least 0.9, where 1 is the maximum)
Procedure, shortened: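 Read-out: reporter mRNA induction, quantified by fluorescent RT-PCR products resolved by capillary electrophoresis. Human HepG2 liver cells carried transiently transfected Gal4-UAS reporter constructs with chimeric NR-Gal4 fusions. Cells were dosed for 24 h; DMSO served as baseline.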

Measured: AC50

Sequence of human Retinoid X Receptor beta (RXRb), RXRB (gene 6257) (P28702 whole entry, looked up, the tested form may be a part): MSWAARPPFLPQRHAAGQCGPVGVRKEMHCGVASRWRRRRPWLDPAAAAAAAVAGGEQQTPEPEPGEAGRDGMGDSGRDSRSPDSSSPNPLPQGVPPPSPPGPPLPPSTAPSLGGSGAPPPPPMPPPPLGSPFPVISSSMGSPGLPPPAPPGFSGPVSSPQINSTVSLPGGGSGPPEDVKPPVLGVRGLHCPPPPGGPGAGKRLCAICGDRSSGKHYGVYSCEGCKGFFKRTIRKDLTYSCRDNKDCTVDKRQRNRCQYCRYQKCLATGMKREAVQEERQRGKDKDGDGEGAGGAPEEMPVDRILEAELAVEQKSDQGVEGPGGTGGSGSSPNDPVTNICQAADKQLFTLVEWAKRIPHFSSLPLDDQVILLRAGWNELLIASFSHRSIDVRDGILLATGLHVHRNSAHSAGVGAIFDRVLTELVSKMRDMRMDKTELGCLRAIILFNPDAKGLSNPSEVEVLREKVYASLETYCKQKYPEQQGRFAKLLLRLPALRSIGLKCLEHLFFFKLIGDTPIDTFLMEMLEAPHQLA
Sequence of Retinoic acid receptor alpha (Homo sapiens) (P10276 whole entry, looked up, the tested form may be a part): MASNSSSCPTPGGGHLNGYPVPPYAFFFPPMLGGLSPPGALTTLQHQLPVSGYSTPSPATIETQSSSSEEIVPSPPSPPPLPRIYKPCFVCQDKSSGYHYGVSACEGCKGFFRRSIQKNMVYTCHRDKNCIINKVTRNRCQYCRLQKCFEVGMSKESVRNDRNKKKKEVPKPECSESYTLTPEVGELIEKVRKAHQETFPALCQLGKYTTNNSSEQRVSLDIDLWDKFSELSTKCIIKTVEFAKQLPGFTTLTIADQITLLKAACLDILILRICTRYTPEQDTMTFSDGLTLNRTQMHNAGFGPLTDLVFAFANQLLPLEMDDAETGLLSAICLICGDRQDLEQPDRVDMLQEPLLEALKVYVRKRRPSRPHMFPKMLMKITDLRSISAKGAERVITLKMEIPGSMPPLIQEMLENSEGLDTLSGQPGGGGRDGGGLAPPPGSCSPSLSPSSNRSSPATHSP
Sequence of Retinoic acid receptor RXR-alpha (Homo sapiens) (P19793 whole entry, looked up, the tested form may be a part): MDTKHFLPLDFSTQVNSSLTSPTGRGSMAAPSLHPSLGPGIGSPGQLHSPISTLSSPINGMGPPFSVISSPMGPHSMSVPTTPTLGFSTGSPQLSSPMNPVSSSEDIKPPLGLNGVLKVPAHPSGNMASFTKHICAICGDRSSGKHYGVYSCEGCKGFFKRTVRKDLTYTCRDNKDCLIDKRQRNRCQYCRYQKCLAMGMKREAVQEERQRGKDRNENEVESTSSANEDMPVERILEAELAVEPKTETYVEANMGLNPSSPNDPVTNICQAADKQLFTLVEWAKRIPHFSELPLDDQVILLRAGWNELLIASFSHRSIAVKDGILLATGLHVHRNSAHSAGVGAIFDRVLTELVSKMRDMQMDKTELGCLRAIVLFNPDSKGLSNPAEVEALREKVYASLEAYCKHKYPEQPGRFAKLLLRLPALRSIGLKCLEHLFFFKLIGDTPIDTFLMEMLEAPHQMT
Sequence of human Retinoic Acid Receptor beta (RARb), RARB (gene 5915) (P10826 whole entry, looked up, the tested form may be a part): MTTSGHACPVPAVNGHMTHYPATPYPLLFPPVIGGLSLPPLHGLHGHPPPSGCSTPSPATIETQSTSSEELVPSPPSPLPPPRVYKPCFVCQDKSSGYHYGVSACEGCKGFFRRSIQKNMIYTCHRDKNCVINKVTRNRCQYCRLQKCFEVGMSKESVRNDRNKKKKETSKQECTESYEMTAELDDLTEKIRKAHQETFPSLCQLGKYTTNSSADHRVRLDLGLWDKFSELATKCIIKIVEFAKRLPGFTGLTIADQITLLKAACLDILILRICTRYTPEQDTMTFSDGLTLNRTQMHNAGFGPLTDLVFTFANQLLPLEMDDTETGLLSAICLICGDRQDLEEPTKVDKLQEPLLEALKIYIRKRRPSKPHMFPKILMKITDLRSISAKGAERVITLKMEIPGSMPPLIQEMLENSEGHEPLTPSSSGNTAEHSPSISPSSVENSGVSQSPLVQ
Sequence of human Peroxisome Proliferator-activated Receptor alpha (PPARa), PPARA (gene 5465) (Q07869 whole entry, looked up, the tested form may be a part): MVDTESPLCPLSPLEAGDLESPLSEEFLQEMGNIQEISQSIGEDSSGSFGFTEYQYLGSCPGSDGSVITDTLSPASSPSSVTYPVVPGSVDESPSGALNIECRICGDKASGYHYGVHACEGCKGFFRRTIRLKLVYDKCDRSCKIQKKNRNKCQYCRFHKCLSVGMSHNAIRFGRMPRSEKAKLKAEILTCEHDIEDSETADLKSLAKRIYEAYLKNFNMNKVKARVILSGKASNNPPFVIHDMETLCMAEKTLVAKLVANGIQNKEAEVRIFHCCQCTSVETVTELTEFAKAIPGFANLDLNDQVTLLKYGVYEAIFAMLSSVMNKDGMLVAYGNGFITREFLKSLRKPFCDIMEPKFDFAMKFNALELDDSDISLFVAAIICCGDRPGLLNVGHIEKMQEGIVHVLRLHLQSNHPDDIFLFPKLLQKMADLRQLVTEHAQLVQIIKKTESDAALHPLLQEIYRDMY
Sequence of Nuclear receptor subfamily 1 group I member 2 (Homo sapiens) (O75469 whole entry, looked up, the tested form may be a part): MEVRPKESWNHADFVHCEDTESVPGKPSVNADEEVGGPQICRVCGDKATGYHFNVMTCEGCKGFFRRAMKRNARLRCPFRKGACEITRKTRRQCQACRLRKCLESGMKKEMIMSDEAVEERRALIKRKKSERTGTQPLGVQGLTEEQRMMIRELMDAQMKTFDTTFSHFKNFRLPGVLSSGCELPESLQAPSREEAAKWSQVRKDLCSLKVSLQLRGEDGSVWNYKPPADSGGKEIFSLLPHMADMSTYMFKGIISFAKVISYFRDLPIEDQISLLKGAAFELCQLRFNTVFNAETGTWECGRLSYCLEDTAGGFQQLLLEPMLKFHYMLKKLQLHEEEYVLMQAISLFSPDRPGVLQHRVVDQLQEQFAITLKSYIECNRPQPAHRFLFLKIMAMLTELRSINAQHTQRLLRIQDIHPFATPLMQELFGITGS
Sequence of E-selectin (Homo sapiens) (P16581 whole entry, looked up): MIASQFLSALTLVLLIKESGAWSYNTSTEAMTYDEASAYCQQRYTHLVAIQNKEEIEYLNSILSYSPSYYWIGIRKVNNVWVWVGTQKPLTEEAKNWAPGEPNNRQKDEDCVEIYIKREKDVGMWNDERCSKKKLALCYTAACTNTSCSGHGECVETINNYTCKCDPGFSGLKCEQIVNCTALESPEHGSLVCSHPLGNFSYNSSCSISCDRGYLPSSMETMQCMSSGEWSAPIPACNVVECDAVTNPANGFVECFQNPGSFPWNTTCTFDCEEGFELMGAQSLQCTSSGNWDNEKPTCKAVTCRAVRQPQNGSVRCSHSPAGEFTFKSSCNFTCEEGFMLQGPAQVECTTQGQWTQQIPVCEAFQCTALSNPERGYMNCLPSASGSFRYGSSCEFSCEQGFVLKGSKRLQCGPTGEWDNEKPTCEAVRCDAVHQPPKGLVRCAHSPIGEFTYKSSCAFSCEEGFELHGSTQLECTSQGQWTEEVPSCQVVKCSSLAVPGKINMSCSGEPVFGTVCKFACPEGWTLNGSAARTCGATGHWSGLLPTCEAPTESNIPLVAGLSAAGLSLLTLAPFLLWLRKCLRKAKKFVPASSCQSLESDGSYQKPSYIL
Sequence of Peroxisome proliferator-activated receptor gamma (Homo sapiens) (P37231 whole entry, looked up, the tested form may be a part): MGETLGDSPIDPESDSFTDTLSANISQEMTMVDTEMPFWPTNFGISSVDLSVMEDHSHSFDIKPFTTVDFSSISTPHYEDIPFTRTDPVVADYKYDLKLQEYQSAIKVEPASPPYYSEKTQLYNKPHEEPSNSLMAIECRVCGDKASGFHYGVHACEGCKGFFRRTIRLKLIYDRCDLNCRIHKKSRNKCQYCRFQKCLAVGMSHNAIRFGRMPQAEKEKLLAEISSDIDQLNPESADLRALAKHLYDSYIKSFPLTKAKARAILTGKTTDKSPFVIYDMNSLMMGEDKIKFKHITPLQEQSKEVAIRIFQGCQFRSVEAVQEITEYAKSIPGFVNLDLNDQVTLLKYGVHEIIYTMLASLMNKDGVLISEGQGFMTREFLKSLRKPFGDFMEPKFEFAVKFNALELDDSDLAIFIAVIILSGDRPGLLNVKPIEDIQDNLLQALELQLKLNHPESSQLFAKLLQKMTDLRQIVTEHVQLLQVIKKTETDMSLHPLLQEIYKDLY
Sequence of human Peroxisome Proliferator-activated Receptor delta (PPARd), PPARD (gene 5467) (Q03181 whole entry, looked up, the tested form may be a part): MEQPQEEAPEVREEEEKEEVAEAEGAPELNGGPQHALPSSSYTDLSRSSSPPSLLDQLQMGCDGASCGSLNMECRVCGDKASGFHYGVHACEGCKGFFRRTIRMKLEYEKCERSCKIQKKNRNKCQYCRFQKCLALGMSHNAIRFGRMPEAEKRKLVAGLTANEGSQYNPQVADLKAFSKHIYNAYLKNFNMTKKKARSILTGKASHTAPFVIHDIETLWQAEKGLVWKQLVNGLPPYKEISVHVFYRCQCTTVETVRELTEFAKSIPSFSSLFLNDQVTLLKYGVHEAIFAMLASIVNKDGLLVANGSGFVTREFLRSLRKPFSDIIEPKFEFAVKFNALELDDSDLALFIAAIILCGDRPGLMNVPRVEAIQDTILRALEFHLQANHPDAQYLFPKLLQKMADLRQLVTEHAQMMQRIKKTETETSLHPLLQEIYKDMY
Sequence of human Retinoic Acid Receptor gamma (RARg), RARG (gene 5916) (P13631 whole entry, looked up, the tested form may be a part): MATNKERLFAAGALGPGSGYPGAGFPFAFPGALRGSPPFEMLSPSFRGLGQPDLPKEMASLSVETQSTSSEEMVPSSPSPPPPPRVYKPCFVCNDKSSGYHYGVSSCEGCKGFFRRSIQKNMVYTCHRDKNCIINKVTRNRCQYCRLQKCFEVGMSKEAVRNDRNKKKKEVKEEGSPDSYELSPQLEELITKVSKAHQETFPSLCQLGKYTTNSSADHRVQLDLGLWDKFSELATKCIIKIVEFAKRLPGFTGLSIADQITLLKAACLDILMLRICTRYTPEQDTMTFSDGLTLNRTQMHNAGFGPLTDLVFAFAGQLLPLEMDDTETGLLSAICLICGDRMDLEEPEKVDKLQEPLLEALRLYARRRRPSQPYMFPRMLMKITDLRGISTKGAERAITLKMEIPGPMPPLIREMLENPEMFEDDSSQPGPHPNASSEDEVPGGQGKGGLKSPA

O=C1c2ccccc2C(=O)N1SC(Cl)(Cl)Cl
active: [12] 32 µM
inactive: [1] | [2] | [3] | [4] | [5] | [6] | [7] | [8] | [9] | [10] | [11] | [13] | [14] | [15] | [16]

CNC(=O)Oc1ccccc1OC(C)C
inactive: [1] | [2] | [17] | [3] | [4] | [6] | [7] | [8] | [18] | [11] | [13] | [14] | [15] | [16]

CC[C@H](C)[C@H]1O[C@]2(C=C[C@@H]1C)C[C@@H]1C[C@@H](C/C=C(\C)[C@@H](O[C@H]3C[C@H](OC)[C@@H](O[C@H]4C[C@H](OC)[C@@H](O)[C@H](C)O4)[C@H](C)O3)[C@@H](C)/C=C/C=C3\CO[C@@H]4[C@H](O)C(C)=C[C@@H](C(=O)O1)[C@]34O)O2 (tested in a mixture with another compound)
inactive: [4] | [5] | [19] | [9] | [10]
active: [1] 9.38 µM | [2] 9.57 µM | [3] 12.4 µM | [6] 4.78 µM | [11] 9.55 µM | [13] 6.9 µM | [14] 6.96 µM | [15] 5.8 µM | [16] 6.07 µM

CC(C)(C)C(O)/C(=C\c1ccc(Cl)cc1Cl)n1cncn1 (centres undefined)
inactive: [20] | [3] | [4] | [7] | [8] | [19] | [9]
active: [1] 25.3 µM | [2] 30.4 µM | [6] 26.3 µM | [11] 24 µM | [13] 30.9 µM | [14] 22.6 µM | [15] 31.6 µM | [16] 32.2 µM

COP(=O)(OC)OC=C(Cl)Cl
active: [6] 17.6 µM | [15] 20 µM
inactive: [1] | [2] | [20] | [3] | [7] | [8] | [13] | [14] | [16]

CNC(=O)/C=C(\C)OP(=O)(OC)OC
inactive: [1] | [2] | [17] | [3] | [6] | [7] | [8] | [9] | [10] | [11] | [12] | [13] | [14] | [15] | [16]

CCOCN(C(=O)CCl)c1c(C)cccc1CC
active: [1] 14.3 µM | [2] 35.3 µM | [6] 15.5 µM | [7] 1.23 µM | [11] 15.7 µM | [14] 20 µM | [15] 20 µM
inactive: [17] | [3] | [5] | [8] | [10] | [13] | [16]
